Measured values taken from PubChem BioAssay (NCI).
This is part of a sample that, as a whole, favours compounds with a hit. Of some 83,000 tested, about 20% had one in any assay.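 Cell lines were cultured in 96-well plates, exposed to a single compound concentration, and assessed for percent growth 48 hours later.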 Unmarked numbers belong to inactive results. Activity calls are given as the source filed them. The calls were made as follows: active = growth percent below 10; inactive = the rest.

Experiments:
Test in all cases: NCI-60 one-dose screen, 48 h (100 = growth as untreated, 0 = no growth, -100 = all killed)
Settings in all cases: 10 µM unless noted
DU-145 prostate = system: DU-145 prostate
K-562 leukemia = system: K-562 leukemia
MALME-3M melanoma = system: MALME-3M melanoma
MDA-MB-231 breast = system: MDA-MB-231 breast
RXF 393 renal = system: RXF 393 renal
SF-268 CNS = system: SF-268 CNS
SF-295 CNS = system: SF-295 CNS
SF-539 CNS = system: SF-539 CNS
UACC-257 melanoma = system: UACC-257 melanoma
M14 melanoma = system: M14 melanoma
HCT-15 colon = system: HCT-15 colon
HT29 colon = system: HT29 colon
SNB-75 CNS = system: SNB-75 CNS
SNB-19 CNS = system: SNB-19 CNS
U251 CNS = system: U251 CNS
PC-3 prostate = system: PC-3 prostate
SK-MEL-5 melanoma = system: SK-MEL-5 melanoma
UACC-62 melanoma = system: UACC-62 melanoma
LOX IMVI melanoma = system: LOX IMVI melanoma
SK-MEL-28 melanoma = system: SK-MEL-28 melanoma

Compound	growth (DU-145 prostate)	growth (K-562 leukemia)	growth (MALME-3M melanoma)	growth (MDA-MB-231 breast)	growth (RXF 393 renal)	growth (SF-268 CNS)	growth (SF-295 CNS)	growth (SF-539 CNS)	growth (UACC-257 melanoma)	growth (M14 melanoma)	growth (HCT-15 colon)	growth (HT29 colon)	growth (SNB-75 CNS)	growth (SNB-19 CNS)	growth (U251 CNS)	growth (PC-3 prostate)	growth (SK-MEL-5 melanoma)	growth (UACC-62 melanoma)	growth (LOX IMVI melanoma)	growth (SK-MEL-28 melanoma)
Clc1ccc(N/N=C/c2ccccn2)nc1	19.2%	10.8%	1.36% (active)	34.5%	16.2%	6.56% (active)	1.61% (active)	1.62% (active)	1.06% (active)	-25.7% (active)	20.6%	27.3%	21.7%	28.2%	18.1%	39.3%	-66.3% (active)	-7.02% (active)	-6.42% (active)	20%
O=C(Nc1ccc(-n2cc(-c3ccncc3)c(-c3ccc(Cl)c(O)c3)n2)cc1)c1ccc(Cl)c(C(F)(F)F)c1	26.4%	2.13% (active)	-26.6% (active)	-33.5% (active)	-66.3% (active)	28.6%	-63.4% (active)	-32.4% (active)	31.4%	-79.4% (active)	-28% (active)	-86.3% (active)	-48.6% (active)	32.5%	-49.1% (active)	-19.9% (active)	-97.5% (active)	-3.14% (active)	-5.19% (active)	-38.3% (active)
c1cc(C2CCCCC2)ccc1OCCCCCCN1CCNCC1	17.9%	-42.1% (active)	52.7%	33.4%	32%	54.5%	73.1%	32.4%	73.1%	40.3%	-64.5% (active)	4.38% (active)	31.2%	57.6%	-8.72% (active)	27.5%	34.4%	70.3%	-90.5% (active)	60.1%
C/C=C(/C)C(=O)OC1C=C(CO)C(=O)C(OC(=O)/C(C)=C\C)C1C(C)C (stereo not given)	-90.9% (active)	-18.3% (active)	-91.2% (active)	-61.2% (active)	-79.2% (active)	-57.3% (active)	-54.3% (active)	-92.1% (active)	-48.8% (active)	-84.7% (active)	-49.3% (active)	-65.6% (active)	-43.4% (active)	-54% (active)	-73.8% (active)	-54.1% (active)	-99.3% (active)	-84.7% (active)	-92.5% (active)	-92.6% (active)
CC[C@H](Nc1ncnc2nc[nH]c12)c1nc2cccc(NCc3ccc(C(=O)NO)o3)c2c(=O)n1-c1ccccc1	101%	102%	77.1%	113%	110%	84.1%	102%	100%	102%	103%	103%	91.3%	71.6%	99.7%	107%	93.3%	101%	92.6%	95.4%	100%
COC(=O)c1ccc2[nH]c(O)c(C(=Nc3ccc(N(C)C(=O)CN4CCN(C)CC4)cc3)c3ccc(OC)cc3)c2c1	21.1%	4.93% (active)	6.81% (active)	23.6%	-24.8% (active)	21.3%	37.6%	-0.308% (active)	48.9%	14.3%	10.4%	20%	6.7% (active)	32.4%	19%	28.7%	28.5%	39.2%	16.1%	32.8%
COc1cc(-c2nn(-c3ccc(NC(=O)c4ccc(Cl)c(C(F)(F)F)c4)cc3)cc2-c2ccncc2)ccc1Cl	45.2%	8.48% (active)	14.9%	3.94% (active)	-56.3% (active)	43.8%	-33.2% (active)	13%	54.2%	-44.3% (active)	-44.1% (active)	-75.5% (active)	-7.6% (active)	32.9%	22.2%	2.37% (active)	-93.3% (active)	-0.867% (active)	21.6%	35.7%
CC(C)(CNC1CCCCC1)OC(=O)c1ccccc1	104%	94.1%	99.2%	110%	102%	107%	94.1%	108%	110%	102%	97.7%	95.5%	105%	103%	100%	91.6%	97.7%	106%	96.7%	114%
COc1cc(-c2c3c(cn2CCN2CCCCC2)-c2oncc2CC3)cc(OC)c1OC	109%	108%	110%	109%	100%	94.7%	97.6%	94%	109%	105%	98.3%	84%	81.4%	99.8%	101%	89.7%	98.3%	90.4%	97.7%	100%
CC(O)C(N)=O (stereo not given)	109%	101%	105%	114%	107%	103%	95%	94.7%	112%	97.9%	97.1%	111%	84.3%	106%	103%	92.6%	101%	107%	109%	100%
CCCCCCN(CCCCCC)CCC(=O)Nc1ccc(S(=O)(=O)c2ccc(NC(=O)CCN(CCCCCC)CCCCCC)cc2)cc1	95.4%	7.37% (active)	96%	61%	83.3%	80.1%	100%	94.7%	99.8%	88.9%	72.9%	29.9%	71.3%	88%	88.4%	76.6%	90%	91.3%	76.5%	91.9%
COC(=O)C(C)[C@H]1CC[C@@H]2[C@]1(C)CC=C1[C@]23C=C[C@]2(C[C@@H](OC(C)=O)CC[C@]12C)C(C(=O)OC)C3C(=O)OC (stereo not given in full)	99.6%	48.8%	73.1%	89.5%	102%	90.5%	88.4%	99.3%	97.5%	96.5%	61.5%	95.2%	98.5%	95.9%	88.8%	57.1%	60.6%	79.9%	91.7%	95%
CCOC(=O)CCCCCCCCC(=O)OCC	108%	101%	94.4%	111%	112%	97.3%	103%	112%	101%	114%	117%	109%	102%	103%	97.2%	101%	107%	102%	96.9%	110%
Nc1ccc(S(=O)(=O)c2ccc(NO)cc2)cc1	89.4%	91.8%	144%	98.3%	53.7%	109%	106%	76.8%	106%	117%	116%	101%	87.8%	97.1%	101%	96.8%	102%	115%	99.5%	105%
COc1cc(NC(=O)CSc2nc3ccc(Cl)cc3c(=O)n2-c2ccc(F)cc2)cc(OC)c1OC	96.9%	80.5%	85.8%	64.7%	80.2%	79.8%	80%	98.4%	97.4%	84.8%	84.5%	97.9%	72.6%	82.2%	82.1%	73%	73.9%	71.3%	73.5%	95.4%
